High-throughput results deposited in PubChem BioAssay by National Center for Advancing Translational Sciences (NCATS).
Vaccinia mCherry = vaccinia inhibition (mCherry reporter) | AID 720579 | 310,000 compounds, 0.63% hits | Vaccinia virus mCherry reporter infection, fluorescence | Potency, µM (highest dose often 36.5 µM), inactives show at the highest dose activity change, negative = inhibition, usual class: inhibitors; calls by dose curve; tested in A549 cells; further: nearly all actives have a fitted effect of over 35% in size
Marburg entry inh = inhibitors of Marburg virus binding or cell entry; AID 540276; Marburg virus pseudotyped entry inhibition, cell reporter; 300,000 compounds, 1.8% hits; Potency, µM (series often up to 37.8 µM), for inactives: at the highest dose activity change, negative = inhibition, usual class: inhibitors; calls by dose curve; tested in HEK293 cells
Vaccinia Venus = inhibitors of vaccinia virus (Venus reporter); Vaccinia virus Venus reporter expression, fluorescence; Potency, µM (titrated, usually from 36.5 µM), for inactives: at the highest dose activity change, negative = inhibition, hits mostly inhibitors; 330,000 compounds, 0.46% hits; calls by dose curve; tested in A549 cells; further: nearly all actives have a fitted effect of over 30% in size
HCV inh = blocks hepatitis C virus; Huh7.5.1 HCVcc-Cre infection, luciferase reporter, 44 h; Potency, µM (doses to about 41.8 µM), inactives show top-dose activity change, negative = inhibition, actives largely listed as inhibitors; 340,000 compounds, 3.4% hits; active means well fitted inhibition curve with a large enough effect; inconclusive means small, poorly fitted or top-dose-only effect, or another doubt; inactive means no such curve, though single readings can be large or run the other way
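Whole-lifecycle infectious HCVcc-Cre system; cells 1,000/well, compound then virus (~0.5 moi) added 4 h after plating, 44 h culture. Luciferase read 15 sec following 15 min substrate incubation, room temp.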
LASV entry inh = inhibitors of Lassa virus binding or cell entry | Lassa virus pseudotype entry inhibition, cell reporter | AID 540256 | 300,000 compounds, 1.2% hits | Potency, µM (top dose mostly 37.9 µM), inactives show top-dose activity change, negative = inhibition, actives largely listed as inhibitors; calls by dose curve; tested in HEK293 cells; further: nearly all actives have a fitted effect of over 50% in size
Active calls of the source: *; i = inactive; ? = inconclusive; · = not tested or not shown; [ ] = another dose, or the depositor's remark. The list is not random: actives were taken first. Their share in the collection is about 4.6%. On the % scale 0 is the no-effect control and ±100 the full control effect; potency means the concentration at half of the fitted maximal effect.

SMILES	Vaccinia mCherry	Marburg entry inh	Vaccinia Venus	HCV inh	LASV entry inh
COCCNC(=S)N/N=C(\C)c1ccccc1O	-12%	?	8%	?	-6%
Cc1nc(C(=O)NNC(=O)c2c(-c3c(Cl)cccc3Cl)noc2C)cs1	?	1.6µM*	?	?	?
Cc1noc(C)c1CSCC(=O)N1CCN(c2ccc(F)cc2)CC1	?	?	-25%	?	-15%
O=C(CN1CCCC1)Nc1ccc(Oc2ccc(NC(=O)CN3CCCC3)cc2)cc1	i	2.1µM*	-7%	?	13µM*
CCc1cc(Cl)c(OC)c(C(=O)NC[C@@H]2CCCN2CC)c1O	-4%	·	-19%	5µM*	·
CCCN(CCC)CCCNC(=O)C1CCC(CNS(=O)(=O)c2ccc(NC(C)=O)cc2)CC1 (stereo unspecified)	-4%	·	-6%	·	8%[46.1 µM]
COc1ccc(-c2cc(OC(=O)c3cccc(Cl)c3)c3c(C)oc(C)c3c(=O)c2)cc1	-5%	?	23%	·	?
CCOC(=O)c1ccc(NC(=O)C2CCN(C(=O)c3ccc(OC)c(OC)c3)CC2)cc1	·	?	?	10µM*	?
COC(=O)C1=C(c2ccc3ccccc3c2)C[C@@H]2CC[C@H]1N2C(=O)N1CCCC1	?	·	?	10µM*	·
O=C(Nc1ccc(F)cc1)c1ccc(CN2CCc3ccccc3C2)cc1	·	·	·	5.6µM*	·
O=C(NCCCCCCNC(=O)OCc1ccccc1)OCc1ccccc1	-2%	?	-5%	4%	6%
O=S1(=O)c2ccc(Br)cc2OC2CCCN1C2 (stereo unspecified)	·	·	·	·	7%[46.1 µM]
CCOc1c(Br)cc(CNC2CCCCCCC2)cc1OC	·	·	·	11µM*	·
COc1ccc(-c2nc(-c3ccncc3)no2)cc1	·	·	·	-6%	·
NC(=O)c1ccccc1NC(=O)/C=C/C(=O)O	-3%	10%[46.1 µM]	6%	18%	-4%
CCOC(=O)Cc1csc(NC(=O)CC(C)(C)C)n1	-10%	?	-3%	5%	7.1µM*
COc1ccc(CN2CCOc3ccc(C(O)c4cccnc4)cc3C2)c(OC)c1OC (stereo unspecified)	-2%	·	8%	·	·
COc1ccccc1/C=N/NC(=O)c1[nH]c(C)c(C(=O)N/N=C/c2ccccc2OC)c1C	-13%	19%	-5%	?	-1%
CN(C)CCCN(C(=O)c1ccc2c(c1)CCCC2)c1nc2ccc(F)cc2s1	?	?	?	7.9µM*	16µM*
CCN(c1ccccc1)S(=O)(=O)c1ccc(N)c(OC)c1	-8%	3.2µM*	-17%	?	?
CCCCN(CCCC)S(=O)(=O)c1ccc(NC(=O)Cc2cccs2)cc1	·	?	·	?	9.2µM*
CS(=O)(=O)Nc1ccccc1C(=O)Nc1cccc(Cl)c1	?	?	-23%	-4%	-1%
CCN(CC)c1ccc(NC(=O)CNCc2ccccc2Cl)c(C)c1	?	-1%[46.1 µM]	-22%	-29%	10µM*
COc1cccc(/C=C/C(=O)c2ccc3c(c2)OCO3)c1OC	13µM*	-18%	?	-7%	14%
CC(=O)c1c(C)[nH]c(C(=O)OCc2cccc(C)c2)c1C	i	?	-8%	16µM*	?
SMILES	Vaccinia mCherry	Marburg entry inh	Vaccinia Venus	HCV inh	LASV entry inh
COc1ccccc1-c1cc(C(=O)N/N=C/c2ccc(C)o2)c2ccccc2n1	-16%	?	-17%	-10%	?
CC1CCN(c2nc3ccc(C(=O)N4CCN(Cc5ccc6c(c5)OCO6)CC4)cc3s2)CC1	?	3%	?	3.2µM*	·
CC(=O)N1[C@H](C)C=C[C@]1(Cc1ccccc1)C(=O)NCCc1c[nH]c2ccccc12	-10%	·	-16%	-25%	·
Cc1ccc(CN2C[C@@H](Sc3nc(C)cc(C)n3)C[C@H]2C(=O)N2CCN(c3ccccc3F)CC2)cc1	-13%	·	14%	·	·
O=C(c1cnn(-c2nccc(-c3ccccc3C(F)(F)F)n2)c1C1CC1)N1CCN(CCO)CC1	-8%	·	3%	·	·
N=c1c(C(=O)NCC2CCCO2)cc2c(=O)n3ccccc3nc2n1Cc1ccccc1 (stereo unspecified)	·	·	·	7.1µM*	·
NC(=S)n1[nH]c(-c2ccc([N+](=O)[O-])cc2)c(N=Nc2ccc(Cl)cc2)c1=O	?	?	?	6.3µM*	?
Cc1ccc2c(C(=O)CNC3=NCCS3)c(C)[nH]c2c1	-12%	·	?	·	·
CCN(c1ccccc1)S(=O)(=O)c1ccc(Cl)c(NC(=O)Nc2ccc(Cl)cc2C#N)c1	11µM*	?	10µM*	?	?
CC(C(=O)NCC1CCCCC1)N(C)Cc1ccc(Cl)cc1 (stereo unspecified)	-15%	?	-18%	-12%	-3%[46.1 µM]
COc1ccc(NC(=O)NC(=O)c2ccccc2)cc1	·	·	·	23%	·
Cc1cc(/C=C2\C(=O)NC(=O)N(c3ccc(Cl)cc3)C2=O)c(C)n1-c1sc2c(c1C#N)CCCC2	0%	1%	-2%	-21%	·
CCN(Cc1ccccc1)C(=O)c1ccc(NC(=O)c2ccc(OC)cc2)cc1	·	·	·	13µM*	·
CCCCN(CCCC)c1nc(-c2ccccc2)nc2ccccc12	-5%	·	-1%	·	-2%[46.1 µM]
CCOc1ccccc1-c1cc(C(=O)N/N=C/c2ccc3c(c2)OCO3)c2ccccc2n1	-14%	?	4%	-4%	?
CN1CCN(Cc2ccc(-c3cc4ncnc(Nc5ccc(OCc6cccc(F)c6)c(Cl)c5)c4s3)o2)CC1	·	·	·	·	20µM*
O=C(Cc1ccsc1-c1ccccc1)NO	·	-29%	-24%	10µM*	-22%
O=C(c1ccc2c(c1)OCO2)C1CCCN(Cc2cc(F)ccc2-n2cccn2)C1 (stereo unspecified)	10%	?	6%	8%	-12%
O=C(CCC(=O)N1CC2CCCN2c2ccccc21)NCc1ccc(Cl)cc1 (stereo unspecified)	11%	·	0%	·	2%[46.1 µM]
